Records with an inconclusive call do not appear. Active and inactive are the calls of the source. How the source made its calls: active means hit-call score of the fitted dose curve at least 0.9, where 1 is the maximum; inconclusive means response in the unintended direction; inactive means score below 0.9.
These molecules were tested against Oxysterols receptor LXR-alpha (Homo sapiens) (UniProt Q13133) (assay: ATG_LXRa_TRANS: Attagene TRANS-FACTORIAL HepG2 Assay for human Liver X Receptor alpha (LXRa) (AID 2282980)). Details: HepG2 Attagene TRANS reporter, LXRa transactivation.
Sequence of Oxysterols receptor LXR-alpha (Homo sapiens) (Q13133 whole entry, looked up): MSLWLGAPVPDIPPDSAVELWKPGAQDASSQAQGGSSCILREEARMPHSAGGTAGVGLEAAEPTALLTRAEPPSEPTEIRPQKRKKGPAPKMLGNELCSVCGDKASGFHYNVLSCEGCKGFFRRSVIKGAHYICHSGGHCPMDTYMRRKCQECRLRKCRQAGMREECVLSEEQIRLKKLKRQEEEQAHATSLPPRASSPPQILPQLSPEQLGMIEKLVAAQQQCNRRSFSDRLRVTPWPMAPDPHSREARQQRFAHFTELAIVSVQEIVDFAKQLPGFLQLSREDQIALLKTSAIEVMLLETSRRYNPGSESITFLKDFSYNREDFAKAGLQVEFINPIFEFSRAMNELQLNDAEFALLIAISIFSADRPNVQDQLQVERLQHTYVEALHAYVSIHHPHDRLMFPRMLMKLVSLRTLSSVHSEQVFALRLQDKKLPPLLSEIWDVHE
Method: ATG_TRANS is a cell-based, multiplexed-readout assay that uses HepG2, a human liver cell line, with measurements taken at 24 hours after chemical dosing in a 24-well plate.ATG_LXRa_TRANS is one of 30 assay component(s) measured or calculated from the ATG_TRANS assay. It is designed to make measurements of mRNA induction, a form of inducible reporter, as detected with fluorescence intensity signals by Reverse transcription polymerase chain reaction (RT-PCR) and Capillary electrophoresis technology.Data from the assay component ATG_LXRa_TRANS was analyzed into 1 assay endpoint. This assay endpoint, ATG_LXRa_TRANS, was analyzed in the positive analysis fitting direction relative to DMSO as the negative control and baseline of activity. Using a type of inducible reporter, measures of mRNA for gain-of-signal activity can be used to understand the reporter gene at the transcription factor-level as they relate to the gene NR1H3. Furthermore, this assay endpoint can be referred to as a primary readout, because this assay has produced multiple assay endpoints where this one serves a reporter gene function. To generalize the intended target to other relatable targets, this assay endpoint is annotated to the nuclear receptor intended target family, where the subfamily is non-steroidal.
Human liver HepG2 cells are transiently transfected with multiple reporter transcription units (MRTUs) in 6-well plates using FuGene 6 reagent (Roche; 3 ml FuGene/1 mg DNA). The MRTU constructs are regulated by a cis-regulating element (promoter). […] A major difference between the CIS and TRANS system is that in CIS activities of endogenous TFs are measured, whereas the TRANS assay evaluates changes in activities of exogenous, chimeric NR-Gal4 proteins. […] At the end of 24 hour incubation, total RNA was isolated using TriZol reagent (Invitrogen). The isolated RNA is then reverse-transcribed using oligo(dT) primer and Mo-MLV reverse transcriptase (Invitrogen) with DNAse I (Ambion) treatment for 30 min. The one-tenth of the produced cDNA was amplified by PCR using Taq DNA polymerase (Invitrogen) and two reporter sequence-specific primers. The PCR products were fluorescently labeled by primer extension with 6-arboxyfluorescein (6-FAM) 5'-labeled reporter sequence-specific primer (2 min at 95 C, 20 s at 68 C and 10 min at 72 C) and these products were digested with 5U of HpaI (New England Biolabs) for 2h at 37 C. The fragments were purified using Qiaquick PCR columns (Qiagen), analyzed on an ABI 3130xL genetic analyzer (Applied Biosystems) with peak positions identified by using a set of X-rhodamine (ROX)-labeled MapMarker1000 molecular weight standards (BioVentures). The raw capillary electrophoresis data was processed using Attagraph software (Attagene).

| Compound | outcome | AC50 |
| --- | --- | --- |
| COCC(C)O (centres undefined) | inactive | – |
| CCCCC(CC)COC(=O)CCCCC(=O)OCC(CC)CCCC (centres undefined) | inactive | – |
| NC(=O)N1C(=O)C(C(=O)c2cc(Cl)cs2)c2cc(F)c(Cl)cc21 (centres undefined) | inactive | – |
| OC1CCCCC1 | inactive | – |
| O=C1OC2(c3ccccc31)c1cc(Br)c(O)c(Br)c1Oc1c2cc(Br)c(O)c1Br | inactive | – |
| CC(C)(C)c1cccc(C(C)(C)C)c1O | – | 49.7 µM (active) |
| FC(F)(I)C(F)(F)C(F)(F)C(F)(F)C(F)(F)C(F)(F)I | inactive | – |
| CCCOC(=O)c1ccc(O)cc1 | inactive | – |
| CN(C)C=O | inactive | – |
| CCC(=C(c1ccc(O)cc1)c1ccc(OCCN(C)C)cc1)c1ccccc1 | inactive | – |
| O=c1c(-c2ccc(O)cc2)coc2cc(O)ccc12 | inactive | – |
| CC(C)(C)c1cc(C(C)(C)C)c(O)c(C(C)(C)C)c1 | inactive | – |
| OC1CCC(C2CCCCC2)CC1 (centres undefined) | inactive | – |
| CC(O)C(=O)O (centres undefined) | inactive | – |
| CC1=C(/C=C/C(C)=C/C=C/C(C)=C/C(=O)O)C(C)(C)CCC1 | inactive | – |
| CCCCCCC(=O)O | inactive | – |
| Cc1ccc(S(=O)(=O)O)c(C)c1 | inactive | – |
| CCCCCCCCCCCCc1ccccc1S(=O)(=O)O | inactive | – |
| CCCOc1sc(C(=O)N2CCC(c3cc(CN)ccc3F)CC2)c(C)c1Br | – | 1.34 µM (active) |
| CCc1ccc(CCOc2ccc(CC3SC(=O)NC3=O)cc2)nc1 (centres undefined) | inactive | – |

| Compound | outcome | AC50 |
| --- | --- | --- |
| CCN(CC)CCNc1ccc(CNC=O)c2sc3ccc(OC)cc3c(=O)c12 | – | 1.26 µM (active) |
| CC(=O)NC1(c2cccc(F)c2)CCN(CC[C@@]2(c3ccc(Cl)c(Cl)c3)CN(c3ccccc3)C(=O)CO2)CC1 | inactive | – |
| CC(C)(C)c1ccc(O)c(C(C)(C)C)c1 | – | 5.26 µM (active) |
| C[C@@H]1C[C@H]2[C@@H]3CCC4=CC(=O)C=C[C@]4(C)[C@@]3(F)[C@@H](O)C[C@]2(C)[C@@]1(O)C(=O)COP(=O)(O)O | inactive | – |
| CCOC(=O)CC(O)(CC(=O)OCC)C(=O)OCC | inactive | – |
| ClC1=C(Cl)C(Cl)(Cl)C(Cl)=C1Cl | inactive | – |
| OCCC(F)(F)C(F)(F)C(F)(F)C(F)(F)C(F)(F)C(F)(F)F | inactive | – |
| CCC(C)(C)C1CCC(O)CC1 (centres undefined) | inactive | – |
| Oc1cc2ccccc2c2ccccc12 | inactive | – |
| O=C(/C=C/c1ccc(O)cc1)CC(=O)/C=C/c1ccc(O)cc1 | inactive | – |
| O=C(O)Cc1cc(I)c(Oc2cc(I)c(O)c(I)c2)c(I)c1 | inactive | – |
| CCCCC[C@H](O)CC(=O)CCc1ccc(O)c(OC)c1 | inactive | – |
| CC(C)CCCCCCOC(=O)CCCCC(=O)OCCCCCCC(C)C | inactive | – |
| OCCC(F)(F)C(F)(F)C(F)(F)C(F)(F)C(F)(F)C(F)(F)C(F)(F)C(F)(F)F | inactive | – |
| O=C(OCCOCCOC(=O)c1ccccc1)c1ccccc1 | inactive | – |
| O=C(O)c1ccccc1C(c1ccc(O)cc1)c1ccc(O)cc1 | inactive | – |
| O=[N+]([O-])c1ccc(O)cc1 | inactive | – |
| CC(=O)CC(C)(C)O | inactive | – |
| N#C[C@@H]1CC(F)(F)CN1C(=O)CNC1CC2CCC(C1)N2c1ncccn1 (some centres undefined) | inactive | – |

Reference: PubChem BioAssay (EPA / NIEHS)
